# In the antibiotic and cytotoxicity screens of Wong et al. (2023):
# The campaign covered roughly 39,000 compounds. About 3,300 (8.5%) were called active. The entries come from a sample that favours actives as a whole.
# System: HepG2
# Test: cytotoxicity call (relative viability < 0.9)
# Conditions: 10 µM
row,SMILES,cytotoxicity call
1,COc1ccc(NC(=O)Nc2ccc3c(c2)C(=O)N([C@H](C)CO)C[C@H](C)[C@H](CN(C)Cc2ccc4c(c2)OCO4)OCCCC[C@H](C)O3)cc1,active
2,CNC(=O)c1c(O)c2ccccc2[nH]c1=O,inactive
3,COc1ccc(-c2cnc3c(c2)C(=O)N([C@H](C)CO)C[C@H](C)[C@H](CN(C)C(=O)C2CCOCC2)O3)cc1,inactive
4,C[C@@H]1CN([C@@H](C)CO)C(=O)c2cccc(NC(=O)Nc3ccc(C(F)(F)F)cc3)c2O[C@H]1CN(C)Cc1ccc(C(F)(F)F)cc1,active
5,COc1ccc(CN(C)C[C@H]2OCCCC[C@@H](C)Oc3ccc(NC(=O)Nc4ccc5c(c4)OCO5)cc3C(=O)N([C@@H](C)CO)C[C@H]2C)cc1,inactive
6,C[C@H]1CCCn2nncc2COCCNC1=O,inactive
7,CCCC(=O)Nc1ccc2c(c1)C(=O)N(C)[C@@H]1CC[C@@H](CC(=O)NCCN3CCCCC3)O[C@H]1CO2,inactive
8,CO[C@H]1CN(C)C(=O)c2ccc(NS(=O)(=O)c3cn(C)cn3)cc2OC[C@@H](C)N(Cc2cccc(F)c2)C[C@@H]1C,inactive
9,Cc1noc(C)c1S(=O)(=O)Nc1ccc2c(c1)C(=O)N([C@@H](C)CO)C[C@@H](C)[C@@H](CN(C)C(=O)Nc1ccc(C(F)(F)F)cc1)OCCCC[C@H](C)O2,inactive
10,C[C@@H]1CCCCO[C@@H](CN(C)Cc2ccc(C(F)(F)F)cc2)[C@@H](C)CN([C@@H](C)CO)C(=O)c2cc(NS(=O)(=O)c3cccs3)ccc2O1,active
11,O=C(C[C@@H]1CC[C@@H]2[C@H](COC[C@@H](O)CN2S(=O)(=O)c2ccccc2F)O1)NCc1ccccc1F,inactive
12,C[C@H](CO)N1C[C@H](C)[C@@H](CN(C)Cc2cccc(C(F)(F)F)c2)OCc2ccccc2-c2ccccc2C1=O,inactive
13,C[C@@H]1CN([C@@H](C)CO)C(=O)c2cc(NC(=O)Cc3cn(C)c4ccccc34)ccc2O[C@@H]1CN(C)Cc1ccc(Oc2ccccc2)cc1,inactive
14,CC(C)NC(=O)N(C)C[C@@H]1Oc2ccc(NC(=O)Nc3ccc4c(c3)OCO4)cc2C(=O)N([C@H](C)CO)C[C@@H]1C,inactive
15,Cc1ccc(S(=O)(=O)N2C[C@@H](O)COC[C@H]3O[C@H](CC(=O)NCc4ccc(C(F)(F)F)cc4)CC[C@@H]32)cc1,inactive
16,COc1ccc(NC(=O)Nc2ccc3c(c2)C(=O)N([C@@H](C)CO)C[C@H](C)[C@H](CN(C)C(=O)Nc2ccc4c(c2)OCO4)OCCCC[C@H](C)O3)cc1,inactive
17,Cc1cc2cc3c(C)cc(=O)oc3c(C)c2o1,inactive
18,COc1ccc(CCC(=O)c2c(O)cc(O[C@@H]3O[C@H](CO)[C@@H](O)[C@H](O)[C@H]3O[C@@H]3O[C@@H](C)[C@H](O)[C@@H](O)[C@H]3O)cc2O)cc1O,inactive
19,C[C@@H]1CN([C@@H](C)CO)C(=O)Cc2cc(NS(=O)(=O)c3ccc(Cl)cc3)ccc2O[C@@H]1CN(C)Cc1ccc(Cl)c(Cl)c1,active
20,C[C@@H]1CN([C@@H](C)CO)C(=O)c2cc(NC(=O)Nc3ccc4c(c3)OCO4)ccc2O[C@@H](C)CCCCO[C@H]1CN(C)Cc1ccncc1,inactive
21,C[C@@H]1CCCCO[C@@H](CN(C)C(=O)Cc2ccccc2)[C@@H](C)CN([C@@H](C)CO)C(=O)c2cc(NS(=O)(=O)c3ccc(Cl)cc3)ccc2O1,inactive
22,C[C@H]1CN([C@@H](C)CO)C(=O)Cc2cc(NC(=O)CCCCCC(=O)Nc3ccccc3N)ccc2O[C@@H]1CN(C)Cc1ccc(C(F)(F)F)cc1,inactive

row,SMILES,cytotoxicity call
1,O=C(C[C@@H]1CC[C@@H](NC(=O)Cc2ccccn2)[C@@H](CO)O1)NCCCN1CCOCC1,inactive
2,CC(C)CN(C(=O)COC(=O)c1c2c(nc3ccccc13)CCC2)c1c(N)n(Cc2ccccc2)c(=O)[nH]c1=O,inactive
3,Clc1ccc(Cn2ccnc2)cc1,inactive
4,C[C@H]1CN([C@@H](C)CO)C(=O)c2cc(NC(=O)CCCN(C)C)ccc2O[C@@H]1CN(C)Cc1ccc2c(c1)OCO2,inactive
5,COc1ccc([C@@H]([C@H](Cc2ccccc2)OC(C)=O)N2C[C@H]3[C@@H]([C@@H](O)c4ccccc4)ON(C)[C@H]3[C@@H]2Cc2ccccc2)cc1,active
6,CN1CCN(C(=O)C[C@@H]2CC[C@@H]3[C@H](COc4ccc(NC(=O)C5CCOCC5)cc4C(=O)N3C)O2)CC1,inactive
7,CC(C)(C)c1cc(NC(=O)Nc2ccc(-c3cn4c(n3)sc3cc(OCCN5CCOCC5)ccc34)cc2)no1,active
8,Cc1ccc(S(=O)(=O)Nc2ccc3c(c2)C(=O)N([C@@H](C)CO)C[C@H](C)[C@@H](CN(C)Cc2ccc(Cl)c(Cl)c2)OCCCC[C@@H](C)O3)cc1,active
9,C[C@@H]1CN([C@@H](C)CO)C(=O)c2cc(NC(=O)Nc3ccc4c(c3)OCO4)ccc2O[C@@H](C)CCCCO[C@@H]1CN(C)S(=O)(=O)c1ccccc1,inactive
10,COc1ccc(NC(=O)N(C)C[C@H]2OCCCC[C@H](C)Oc3ccc(NC(=O)Nc4ccccc4)cc3C(=O)N([C@@H](C)CO)C[C@@H]2C)cc1,inactive
11,Nc1nc(=O)n([C@@H]2O[C@H](CO)[C@@H](O)[C@@H]2F)cc1I,inactive
12,COc1ccc(CN(C)C[C@H]2OCCCC[C@H](C)Oc3ccc(NC(=O)Nc4ccc(OC)cc4)cc3C(=O)N([C@@H](C)CO)C[C@H]2C)cc1,active
13,COc1ccc(NC(=O)N(C)C[C@@H]2OCc3cnnn3CCCC(=O)N([C@H](C)CO)C[C@H]2C)c(OC)c1,inactive
14,C[C@H](CO)N1C[C@H](C)[C@H](CN(C)Cc2ccc(C(=O)Nc3ccccc3N)cc2)Oc2ccc(NC(=O)Nc3ccccc3)cc2CC1=O,inactive
15,Cc1cc(C(F)(F)F)cc(Cl)n1,inactive
16,C[C@H]1CN([C@@H](C)CO)C(=O)c2ccccc2-c2ccccc2CO[C@H]1CN(C)C(=O)Nc1cccc(C(F)(F)F)c1,inactive
17,C[C@@H]1CN([C@@H](C)CO)C(=O)CCCn2nncc2CO[C@@H]1CN(C)C(=O)Nc1ccc2c(c1)OCO2,inactive
18,C[C@@H]1CN([C@@H](C)CO)C(=O)c2cccc(NC(=O)c3ccc(-c4nccs4)cc3)c2O[C@H]1CN(C)S(=O)(=O)c1ccc(Cl)cc1,inactive
19,C[C@@H]1CCCCO[C@@H](CN(C)C(=O)Cc2ccccc2)[C@@H](C)CN([C@H](C)CO)C(=O)c2cc(NS(=O)(=O)c3ccc(F)cc3)ccc2O1,inactive
20,C[C@H]1CCCCO[C@H](CN(C)C(=O)Nc2ccc3c(c2)OCO3)[C@@H](C)CN([C@@H](C)CO)C(=O)c2cc(NC(=O)C3CCCCC3)ccc2O1,inactive
21,C[C@@H]1CN([C@H](C)CO)C(=O)Cc2cc(NC(=O)Nc3cccc4ccccc34)ccc2O[C@H]1CN(C)Cc1ccc(Cl)c(Cl)c1,inactive
22,C[C@H](CO)N1C[C@H](C)[C@@H](CN(C)Cc2ccc(Cl)c(Cl)c2)OCCCC[C@H](C)Oc2ccc(NS(=O)(=O)c3ccc(Cl)cc3)cc2C1=O,inactive

row,SMILES,cytotoxicity call
1,C[C@H](CO)N1C[C@H](C)[C@H](CN(C)C(=O)Nc2ccc(F)cc2)OCCCC[C@H](C)Oc2ccc(NC(=O)c3ccncc3)cc2C1=O,inactive
2,CC(=O)Nc1ncc([N+](=O)[O-])s1,inactive
3,COc1ccc(S(=O)(=O)Nc2cccc3c2O[C@H](CN(C)Cc2ccc(Oc4ccccc4)cc2)[C@H](C)CN([C@@H](C)CO)C3=O)cc1,active
4,Cc1ccc(S(=O)(=O)N[C@@H](Cc2ccccc2)C(=O)NCCn2cc(C(=O)NO)nn2)cc1,inactive
5,C[C@H](CO)N1C[C@H](C)[C@H](CN(C)Cc2ccc(C(F)(F)F)cc2)Oc2ccc(NC(=O)Cc3cn(C)c4ccccc34)cc2C1=O,inactive
6,COc1cccc(-c2cnc3c(c2)C(=O)N([C@H](C)CO)C[C@H](C)[C@H](CN(C)S(=O)(=O)c2cccc(F)c2)O3)c1,inactive
7,CN(C)C(=O)Cn1c(=O)oc2ccccc21,inactive
8,C[C@@H]1CCCCO[C@@H](CN(C)C(=O)Nc2cccc3ccccc23)[C@H](C)CN([C@H](C)CO)C(=O)c2cc(NC(=O)CCC(F)(F)F)ccc2O1,inactive
9,C[C@@H]1CN([C@@H](C)CO)C(=O)c2cc(NC(=O)Nc3ccc(C(F)(F)F)cc3)ccc2O[C@@H]1CN(C)C(=O)Nc1ccc(F)cc1,active
10,CC(C)NC(=O)N(C)C[C@@H]1Oc2c(NC(=O)C3CCCCC3)cccc2C(=O)N([C@H](C)CO)C[C@@H]1C,inactive
11,COc1ccccc1CNS(C)(=O)=O,inactive
12,O=C(O)CCC(=O)N1CC(=O)Nc2ccccc21,inactive
13,COc1ccc([Si](C)(C)[C@@H]2[C@@H](CCn3cc([C@H](O)c4ccccc4)nn3)O[C@]3(C(=O)N(Cc4ccc(N5C(=O)c6cccc7cccc5c67)cc4)c4ccccc43)[C@H]2C)cc1,active
14,C[C@H]1CN([C@@H](C)CO)S(=O)(=O)c2ccc(C#Cc3ccncc3)cc2O[C@@H]1CN(C)C(=O)C1CCOCC1,active
15,CN1CCN(CCO)CC1,inactive
16,C=CCN1C(=O)[C@@]2(O[C@@H](CCn3cc(CCO)nn3)[C@H]([Si](C)(C)c3ccc(OC)cc3)[C@H]2C)c2cc(N3CCC3=O)ccc21,inactive
17,COc1cccc2c1C(=O)c1c(O)c3c(c(O)c1C2=O)C[C@@](O)(C(=O)CO)C[C@@H]3O[C@H]1C[C@H](N)[C@H](O)[C@H](C)O1,active
18,C[C@H](CO)N1C[C@H](C)[C@H](CN(C)S(=O)(=O)c2ccc(Cl)cc2)OCCCC[C@H](C)Oc2ccc(NC(=O)Nc3cccc4ccccc34)cc2C1=O,inactive
19,C[C@@H]1CCCCO[C@@H](CN(C)C(=O)Nc2cccc3ccccc23)[C@H](C)CN([C@@H](C)CO)C(=O)c2cc(NC(=O)Nc3cccc4ccccc34)ccc2O1,active
20,C[C@@H]1CCCCO[C@@H](CN(C)S(=O)(=O)c2ccccc2)[C@@H](C)CN([C@H](C)CO)C(=O)c2cc(NC(=O)NC3CCCCC3)ccc2O1,inactive
